Screening results (PubChem)
Most compounds without a hit are left out; they make up all but 3.5% or so of the library.
MITF primary – blocks human microphthalmia-associated transcription factor | O75030 | AlphaScreen MITF homodimerization, bead proximity signal | inhibition, % at 2.6 µM | actives 0.91% (n = 650,000); in the data active = inhibition above about 50%;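 note: 0% = vehicle wells with protein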
Target sequence (O75030 whole entry, looked up): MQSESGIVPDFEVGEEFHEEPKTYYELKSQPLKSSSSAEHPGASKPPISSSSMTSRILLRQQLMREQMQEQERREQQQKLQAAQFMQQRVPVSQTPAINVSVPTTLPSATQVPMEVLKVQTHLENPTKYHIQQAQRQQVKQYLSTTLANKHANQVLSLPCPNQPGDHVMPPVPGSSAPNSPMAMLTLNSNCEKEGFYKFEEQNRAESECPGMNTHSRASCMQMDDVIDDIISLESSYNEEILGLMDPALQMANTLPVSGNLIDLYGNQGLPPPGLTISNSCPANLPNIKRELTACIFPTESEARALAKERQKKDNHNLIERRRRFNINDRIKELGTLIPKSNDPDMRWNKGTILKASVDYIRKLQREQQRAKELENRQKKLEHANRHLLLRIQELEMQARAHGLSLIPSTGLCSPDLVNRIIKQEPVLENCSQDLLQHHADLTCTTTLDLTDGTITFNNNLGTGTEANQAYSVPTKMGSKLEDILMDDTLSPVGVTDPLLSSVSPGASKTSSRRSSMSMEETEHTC
FBW7 activator – human FBW7 E3 ligase activation, primary screen | actives 0.13% (n = 650,000) | AlphaScreen FBW7–phospho-cyclin E peptide binding, activator screen | Q969H0 | normalized activity (activation), % at 26.1 µM; in the data active = normalized activity above about 1.9%;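 note: purified mutant Fbw7 with reduced substrate affinity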
TEAD-YAP inh – TEAD-YAP interaction inhibition. inhibition, % at 9.12 µM. actives 1.4% (n = 640,000). HEK-TIYL cells, TEAD-Gal4/YAP UAS-luciferase luminescence; in the data active = inhibition above about 32%;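 note: 0% = median of test compound wells and 100% = reference inhibitor wells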
GPR151 activ – activators of human GPR151; Q8TDV0; PathHunter beta-arrestin GPR151 cells, luminescence; activation, % at 11.2 µM; actives 1% (n = 650,000); AID 1508602; in the data active = activation above about 4.9%;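 note: 0% = median of compound wells and 100% = cells with positive control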
MITF inh conf – human MITF inhibition, confirmation | actives 16% (n = 4,700) | inhibition, % at 2.6 µM | AlphaScreen MITF homodimerization, biotin/His-MITF beads | shares compounds with MITF primary;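 active = inhibition above a cutoff derived from the DMSO control wells, cut at about 28% in these data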;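 note: 0% = MITF dimer wells with DMSO only; inhibitors lower the bead chemiluminescence by keeping MITF from dimerizing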
AS interf DR – counter-screen: compounds optically interfering with AlphaScreen; IC50, µM; shares compounds with MITF primary; actives 6% (n = 480); AlphaScreen optical interference counterscreen, cell-free; call rule not given here
AlphaScreen intf2 – optically interferes with AlphaScreen signal; shares compounds with MITF primary; LysRS AlphaScreen counterscreen, signal interference, triplicate; inhibition, % at 2.6 µM; actives 7.6% (n = 4,700); AID 1259376;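 active = inhibition above a cutoff derived from the DMSO control wells, cut at about 30% in these data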
Active calls of the source: *; . = not tested or not shown; ! = a repeat was not active.

SMILES	MITF primary	FBW7 activator	TEAD-YAP inh	GPR151 activ	MITF inh conf	AlphaScreen intf2	others
CN(C)c1ccc(/C=C/c2cc(C(C)(C)C)nc(C(C)(C)C)c2)cc1	-10.6	-0.2	3.5	0.0	.	.
O=[N+]([O-])c1cccc(CN2CCC(N3CCCC3)CC2)c1	14.1	-0.1	2.4	0.9	.	.
O=C(NNC(=O)c1cc2ccccc2cc1O)Nc1cccc([N+](=O)[O-])c1	-4.8	-0.2	-6.5	-1.6	.	.
CN(C)c1cccc(Nc2ccc(-c3ccccc3C=O)cn2)c1	62.5*	-1.5	-15.6	0.2	55.5*	61.3*
O=C(/C=C/c1cccs1)NCC1CCN(C(=O)/C=C/c2cccs2)CC1	17.2	0.1	-6.5	0.8	.	.
O=C1c2cccnc2C(=O)N1c1ccccc1	70.1*	0.0	-9.5	-0.4	-15.5	17.9
Fc1cncc(-c2ccnc(Nc3ccc(-n4cnc(N5CCOCC5)n4)cc3)n2)c1	7.4	0.6	-11.8	-1.2	.	.
CCOc1ccccc1C(=O)Nc1ccc2c(c1)C(=O)Nc1ccccc1O2	52.8*	-0.1	-1.9	3.5	-7.3	-10.3
COc1ccc2c(c1)CC(C(=O)Nc1ccc(-c3cn[nH]c3)cc1OCC#N)CO2 (stereo not drawn)	52.1*	0.0	2.0	0.2	42.8*	18.7	AS interf DR=>6.48
O=C(OCc1ccccc1)N1CCN2C(=O)[C@H]3CCCN3C(=O)[C@H]2C1	-0.6	-0.4	-5.5	1.7	.	.
c1ccc(CN2CCN(Cc3cccc4ccccc34)CC2)nc1	64.2*	0.0	6.7	4.7	3.7	7.4
OCCNCCCCOc1ccc(Cl)c(Cl)c1	58.0*	0.2	-11.4	0.2	8.0	11.1
CC1CCN(CC(=O)Nc2ccc(C(=O)N3CCCCC3)cc2)CC1	58.5*	0.0	-0.6	1.1	3.1	10.8
O=C(Cn1cnc2c(oc3ccccc32)c1=O)Nc1ccccc1F	1.8	0.2	2.5	2.3	.	.
COc1ccc(Br)cc1CN1CCCC(C(N)=O)C1 (stereo not drawn)	-2.8	-0.1	3.3	0.7	.	.
CN(C)CC(C)(C)CNCC(=O)Nc1ccc(OC(F)(F)F)cc1	55.2*	0.0	10.8	1.1	2.0	6.9
O=C(C1CCC(Nc2nccc(-c3ccc4nc(C5CC5)[nH]c(=O)c4c3)n2)CC1)N1CCCC1 (stereo not drawn)	58.7*!	2.6*!	-16.5	-0.3	62.6*	-10.2	AS interf DR=>6.48
O=[N+]([O-])c1ccccc1CN1CCC(N2CCN(c3ccccc3)CC2)CC1	82.8*	-0.1	1.5	0.3	2.4	5.0
O=C1c2ccccc2-c2onc3c(N4CCCCCC4)cc(NCCO)c1c23	29.6	-0.5	36.8*	0.7	.	.
COc1cccc(NC(=O)CCC2CCCC2)c1	-4.3	0.0	-43.3	-0.4	.	.
CC12CCC(=O)N1C(C(=O)Nc1nc3c(s1)CCCC3)CS2 (stereo not drawn)	4.5	0.1	-9.1	0.5	.	.
CN1C(=O)N(C)C(c2ccccc2Cl)C2=C1CC(C)(C)CC2=O (stereo not drawn)	0.9	-0.2	-1.3	0.8	.	.
O=C(CNC1CCCCCC1)Nc1ccc(CN2CCCCC2)cc1	67.1*	0.0	4.7	0.3	8.4	14.6
CC(=O)Nc1cccc(-c2cc(=O)c3ccccc3o2)c1O	-5.2	0.0	-47.2	-1.6	.	.
Cc1ccc(Cn2nnc3c(=O)[nH]c(C4CCCN(C(=O)C(C)(C)C)C4)nc32)cc1 (stereo not drawn)	66.8*	0.1	3.1	-1.1	1.2	9.1
SMILES	MITF primary	FBW7 activator	TEAD-YAP inh	GPR151 activ	MITF inh conf	AlphaScreen intf2	others
CN1CCC(=NNc2nc3ccccc3[nH]2)CC1	52.9*	-0.4	-25.8	-0.9	7.6	2.5
CCSc1nnc2c(n1)OC(c1ccc(Br)s1)N(C(=O)CC)c1ccccc1-2 (stereo not drawn)	6.2	0.0	6.6	1.3	.	.
O=C(CN1CCC(Cn2cnc3ccccc32)CC1)Nc1cccc(F)c1	54.3*	-0.1	1.7	3.0	6.0	8.5
CCOC(=O)/C(Br)=N\Nc1ccc(C)cc1	83.9*	-0.1	-1.5	0.2	19.4	17.5
COc1cccc(-c2nnn(CC(=O)NCc3ccccc3)n2)c1OC	0.1	-0.1	6.4	-0.4	.	.
C=CCn1c(C)cc(C2=NNC(=Nc3ccccc3)SC2)c1C	17.7	0.7	-43.3	0.2	.	.
Cc1ccc(-c2noc(C3CCN(S(=O)(=O)c4ccc5c(c4)OCCO5)CC3)n2)o1	63.4*	0.0	6.0	-0.4	7.7	16.7
CCCCOC(=O)c1ccc(NC(=O)c2cc(-c3ccc(Br)cc3)nc3ccccc23)cc1	56.9*	0.2	-0.7	0.1	10.2	8.9
C=CCN(c1ccccc1)S(=O)(=O)c1ccc(F)c(C(=O)NCC(OC)OC)c1	7.6	0.1	3.1	0.6	.	.
O=[N+]([O-])c1ccc(CSCCc2ccccn2)cc1	70.0*	0.0	-52.2	-0.2	12.3	21.7
CCOC(=O)C1=C(c2ccccc2)NC(=S)NC1c1ccc(O)cc1 (stereo not drawn)	2.9	-0.2	1.3	1.3	.	.
CCOc1cccc(OCCN2CC(C)OC(C)C2)c1 (stereo not drawn)	52.9*	-0.4	-6.3	0.5	11.5	11.8
Cc1cc(C(=O)N2CCC(c3nc4ccccc4s3)CC2)nn1C	1.6	-0.1	-3.8	0.8	.	.
CC1=C(C(=O)OCCc2ccccc2)C(c2ccccc2OCc2ccccc2)NC(=O)N1 (stereo not drawn)	10.4	-0.1	6.8	-1.0	.	.
CCN1CCN(c2ncn(-c3ccc(Nc4nccc(-c5cc(C#N)cc(N6CCOCC6)c5)n4)cc3)n2)CC1	4.0	-0.1	2.9	0.0	.	.
Cc1cc(OCCN2CCNCC2)cc(C(C)C)c1	65.9*	-0.3	-3.4	2.4	-2.4	20.2
N#Cc1cc2c(cc1NS(=O)(=O)c1csc(C(=O)Nc3ccccc3)c1)OCO2	-2.2	0.0	-2.0	0.8	.	.
COc1ccc(OC)c(/C=C/c2[nH]c(=O)[nH]c(=O)c2[N+](=O)[O-])c1	2.9	-0.3	-0.6	2.3	.	.
COc1ccc(/C=C(/NC(=O)c2ccccc2)C(=O)Nc2ccc(F)cc2)cc1OC	66.5*	0.0	4.1	-0.4	-0.4	10.6
CCN(Cc1ccco1)C(=O)Cn1nc2c(C)cc3ccccc3n2c1=O	-3.5	0.1	-5.6	0.3	.	.
Fc1ccc(Nc2ncnc3sc4c(c23)CCCC4)c(F)c1	2.3	0.1	2.7	-0.3	.	.
C=CCC1S/C(=N\N=C/c2ccc(OC)cc2)NC1=O (stereo not drawn)	-5.2	0.1	-26.5	2.1	.	.
NS(=O)(=O)c1cccc(NC(=O)CSc2nnc(-c3c[nH]c4ccccc34)o2)c1	11.4	0.1	-20.1	-0.5	.	.
CCOC(=O)CCC(=O)N1CCC(Cn2cnc3ccccc32)CC1	58.9*	-0.2	4.1	1.5	6.7	12.7
COc1ccc(O)c(/C=N/NC(=O)c2ccncc2)c1	20.2	-0.7	24.4	0.8	.	.
